Common to all, as to assay: NCI-60 one-dose screen, 48 h (100 = growth as untreated, 0 = no growth, -100 = all killed)
Common to all, as to conditions: 10 µM unless noted

The subject of assay [1] is NCI-H23 lung.
Assay [2] has as its system NCI-H226 lung.
The subject of assay [3] is NCI-H322M lung.
Assay [4] deals with HOP-62 NSCLC.
The test system of assay [5] is NCI-H460 lung.
The test system of assay [6] is NCI-H522 lung.
Assay [7] concerns A549/ATCC NSCLC.
For assay [8], the system named is 786-0 renal.
For assay [9], the system named is COLO 205 colon.
Assay [10] deals with DU-145 prostate.
Assay [11] relates to K-562 leukemia.
The test system of assay [12] is MALME-3M melanoma.
In assay [13] the test system is MDA-MB-231 breast.
The subject of assay [14] is RXF 393 renal.
In assay [15] the test system is SF-268 CNS.
The test system of assay [16] is SF-295 CNS.
Assay [17] deals with SF-539 CNS.
Assay [18] has as its system UACC-257 melanoma.
In assay [19] the test system is M14 melanoma.

The panel holds about 83,000 compounds, 20% with a hit somewhere; the sample as a whole holds those more often.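 Compound tested at a single concentration for 48 hours in 96-well plates; a percent growth value below 10 was scored as active.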 Values without a mark were called inactive. Activity calls are given as the source filed them.

As to `CN(C)c1nc(-c2cccs2)n2nc(-c3ccc(Cl)cc3)cc2n1`, the growth in assay [1] was 61.9%; in assay [2], -25.5% (active); in assay [3] it was 11.8%; in [4], -39.5% (active); in [5], -1.56% (active); in [6], 39.9%. The growth was 10.9% in [7]; -40.7% (active) in [8]; 39.1% in [9]; 72.2% in assay [10]; 73.7% in [11]; 57.6% in assay [12]. Also, the growth in [13] is 19.3%; in [14], 13.3%; in assay [15] it was 55%; in [16] it was -5.01% (active); in [17] it was 47.5%; in assay [18], 79.6%. For the same compound, the growth in assay [19] is 61.4%.
Take `COC(=O)C(Br)(C(=O)OC)C(Br)C(Br)C(Br)c1ccccc1` (stereo unspecified): the growth in assay [1] is 94.1%; in assay [2] it was 91.8%; in [3], 102%; in [4], 120%; in [5] it was 100%; in assay [6] it was -84.5% (active). The growth is 97.9% in assay [7]; 86% in assay [8]; 30.1% in assay [9]; 89.3% in [10]; 19.9% in assay [11]; 47.5% in assay [12]. The growth in assay [13] is 89%; in assay [14], -20.8% (active); in assay [15], 101%; in [16], 114%; in assay [17], 26.6%; in assay [18] it was 56.4%. The growth in [19] is 44.2%.
Turning to `O=C(O)CSc1ccc(NCc2oc(CO)cc(=O)c2O)cc1`, the growth is 99.9% in assay [1]; 94.8% in assay [2]; 110% in [3]; 105% in assay [4]; 110% in assay [5]; 89.3% in [6]. The growth in assay [7] is 103%; in assay [8], 96.6%; in [9] it was 106%; in assay [10], 110%; in assay [11], 89%; in assay [12] it was 99.6%. Besides, the growth in [13] was 97.2%; in [14], 110%; in assay [15] it was 107%; in assay [16], 106%; in [17], 92.2%; in assay [18], 105%. Further, the growth in assay [19] is 74.6%.
On to `c1ccc(-c2nnn(-c3ccccc3)n2)cc1`, for which the growth in [1] was 105%; in assay [2] it was 91.4%; in assay [3] it was 100%; in assay [4] it was 95.8%; in assay [5], 114%; in assay [6], 89.7%. The growth is 99.7% in [7]; 104% in [8]; 117% in assay [9]; 127% in assay [10]; 89.1% in assay [11]; 115% in assay [12]. The growth in assay [13] was 84.6%; in assay [14], 102%; in assay [15] it was 109%; in assay [16], 106%; in [17], 105%; in assay [18], 103%. Besides, the growth in assay [19] is 109%.
Consider `CN1C(=O)N(C)C2C1NN=c1s/c(=C\c3ccc(C(F)(F)F)cc3)c(=O)n12` (stereo unspecified), for which the growth in assay [1] was 39.5%; in assay [2], 43.2%; in assay [3] it was 32.4%; in assay [4] it was 31.9%; in assay [5], 11.7%; in assay [6], 2.74% (active). Also, the growth in assay [7] is 31.9%; in [8] it was 25.5%; in assay [9] it was -0.525% (active); in [10], 9.33% (active); in assay [11], 10.6%; in [12] it was 56%. Besides, the growth was 60.4% in assay [13]; -3.65% (active) in assay [14]; 45.1% in [15]; 10.4% in assay [16]; 3.31% (active) in assay [17]; 44.6% in assay [18]. In assay [19], the growth was 16%.
Take `COc1cc(Nc2ncccc2/C=C/C(=O)c2cc(OC)c(OC)c(OC)c2)cc(OC)c1OC`: the growth is 81.7% in assay [1]; 82.9% in [2]; 102% in assay [3]; 92.7% in [4]; 79.7% in assay [5]; 87.8% in assay [6]. Further, the growth in assay [7] was 68.8%; in [8], 91.7%; in assay [9], 75.2%; in assay [10], 80.6%; in assay [11], 45.5%; in assay [12] it was 103%. Also, the growth in assay [13] was 93.3%; in assay [14], 86%; in [15], 83.3%; in assay [16], 84.2%; in assay [17], 78.9%; in assay [18], 67%. In addition, the growth in [19] is 86.7%.
On to `CC(C)CCSc1nc(-c2ccc(F)cc2)c(C#N)c(N2CCN(C)CC2)n1`, for which the growth is 91.5% in assay [1]; 96.8% in [2]; 87.8% in assay [3]; 85.2% in [4]; 88.8% in [5]; 59% in assay [6]. The growth is 65% in assay [7]; 65.6% in [8]; 84.6% in [9]; 94.4% in assay [10]; 62.7% in assay [11]; 97.4% in assay [12]. Further, the growth is 53.3% in assay [13]; 78.8% in assay [14]; 83% in assay [15]; 101% in [16]; 93.1% in assay [17]; 64.1% in assay [18]. In assay [19], the growth is 94.7%.
Consider `CCCCOc1nc2ccccc2cc1/C=C/c1cc(/C=C/c2cc3ccccc3nc2OCCCC)n(-c2ccccc2)n1`, for which the growth is 103% in [1]; 95.5% in assay [2]; 94.9% in assay [3]; 91.2% in [4]; 103% in assay [5]; 85.8% in assay [6]. The growth in [7] was 102%; in assay [8], 107%; in [9] it was 99.6%; in [10], 113%; in assay [11], 99%; in [12], 104%. Also, the growth was 103% in [13]; 106% in [14]; 107% in assay [15]; 114% in assay [16]; 110% in assay [17]; 96.4% in assay [18]. Further, in assay [19], the growth is 99.7%.
For the compound `CCOC(=O)Cn1c(-c2nonc2NC(=O)c2ccccc2F)nc2ccccc21`, the growth was 76.2% in [1]; 62.3% in [2]; 67.3% in assay [3]; 73.2% in assay [4]; 10.2% in assay [5]; 47.6% in [6]. Further, the growth in [7] was 24%; in assay [8], 46.4%; in assay [9] it was 60.1%; in [10], 53.2%; in [11] it was 31.3%; in assay [12], 77.4%. Also, the growth was 62.8% in assay [13]; 64.7% in assay [14]; 50% in [15]; 8.34% (active) in [16]; 44.7% in assay [17]; 72.1% in [18]. Moreover, in [19], the growth was 61.5%.

The values above are taken from PubChem BioAssay (NCI).
